This is an account of results in PubChem BioAssay (NCATS).

SMILES strings stand for the structures. Inconclusive results are not listed. Calls of active or inactive are those of the source. Calls come from the whole dose curve; as a rule, active = well fitted curve in the direction sought with a large enough effect; inconclusive = small, poorly fitted or top-dose-only effect, or another doubt; inactive = no such curve, though single readings can be large; an effect the other way counts as inactive or inconclusive.

Test [1] concerns the target Chromobox protein homolog 1 (Homo sapiens) (UniProt P83916). The test can be described thus: qHTS Validation Assay for Inhibitors of HP1-beta Chromodomain Interactions with Methylated Histone Tails (AID 488953). Note: nearly all actives have a fitted effect of over 50% in size. Note: potency is the fitted concentration of half-maximal effect. The method, boiled down: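 AlphaScreen proximity signal from streptavidin donor and nickel chelate acceptor beads (final 10 ug/mL) after 30 min dark incubation. Compounds had 30 min at room temperature with preformed complex of 50 nM HP1-beta and 50 nM b-H3(1-18)K9me3 in PBS pH 7.4 with 0.01% Tween-20.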

Test [2] addresses Methanococcus maripaludis chaperonin (MmCpn) (UniProt Q6LX38). The test is described as follows: High-Throughput Screening for Modulators of Cytosolic Chaperonin Activity: MmCpn Primary Screen (AID 488978).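 Note: 50 nM MmCpn enzyme hydrolysing 30 µM ATP at 37 °C.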 The method in brief:
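MmCpn at 50 nM final was preincubated 5 min at RT with compound. ATP was then added at 30 uM final for 10 min at 37 C. ADP formed was detected by Transcreener HTRF (665/590 nm).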

For test [3], the target named is Transient receptor potential cation channel subfamily V member 1 (Homo sapiens) (UniProt Q8NER1). The test can be described thus: HTS Assay for Compounds that Act as Enhancers of the Vanilloid Receptor 1 (AID 488979). The method in brief: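 TRPV1-expressing cells loaded with Fluo-8 calcium dye; compounds added and calcium influx read kinetically for 3 min (agonist phase), then capsaicin at EC20 added and read 2 min more for enhancement. Fluorescence ex 480/em 520 nm.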
Transient receptor potential cation channel subfamily V member 1 (Homo sapiens), sequence (Q8NER1 whole entry, looked up): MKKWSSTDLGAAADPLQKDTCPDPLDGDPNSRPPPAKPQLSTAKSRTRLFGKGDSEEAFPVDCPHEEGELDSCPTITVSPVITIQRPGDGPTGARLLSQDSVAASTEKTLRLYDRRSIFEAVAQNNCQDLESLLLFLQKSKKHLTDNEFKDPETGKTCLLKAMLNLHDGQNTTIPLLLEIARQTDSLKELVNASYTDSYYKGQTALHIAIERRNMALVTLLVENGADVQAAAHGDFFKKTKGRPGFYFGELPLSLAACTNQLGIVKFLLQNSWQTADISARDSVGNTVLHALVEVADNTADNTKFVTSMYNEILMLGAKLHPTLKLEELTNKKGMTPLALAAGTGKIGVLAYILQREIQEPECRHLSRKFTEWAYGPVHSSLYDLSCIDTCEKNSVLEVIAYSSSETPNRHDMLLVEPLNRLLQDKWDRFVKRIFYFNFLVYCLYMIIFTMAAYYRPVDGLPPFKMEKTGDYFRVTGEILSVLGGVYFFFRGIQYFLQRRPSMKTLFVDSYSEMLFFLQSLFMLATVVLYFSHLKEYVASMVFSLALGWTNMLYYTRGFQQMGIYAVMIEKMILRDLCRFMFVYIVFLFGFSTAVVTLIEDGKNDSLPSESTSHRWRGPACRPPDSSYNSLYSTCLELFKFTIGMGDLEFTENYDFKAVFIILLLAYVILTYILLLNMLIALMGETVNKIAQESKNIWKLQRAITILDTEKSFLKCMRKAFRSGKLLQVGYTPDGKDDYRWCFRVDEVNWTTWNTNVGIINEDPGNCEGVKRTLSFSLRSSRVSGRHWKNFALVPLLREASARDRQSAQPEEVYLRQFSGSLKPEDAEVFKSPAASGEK

Test [4] has as its target Thyrotropin receptor (Homo sapiens) (UniProt P16473). The test can be described thus: qHTS Assay for Antagonists of the Thyroid Stimulating Hormone Receptor (AID 488980). Note: series mostly up to about 58 µM. The method in brief:
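TSHR-transfected HEK293 cells (2000/well) in HEPES-buffered HBSS with 70 uM RO 20-1724 were stimulated with 4 nM TSH (EC80, final) in the presence of compound. cAMP was measured by HTRF competition after lysis and 30 min at RT.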
For orientation: Quantitative high-throughput screening tests each substance at several concentrations.

Test [5] concerns the target D(1A) dopamine receptor (Homo sapiens) (UniProt P21728). The test is described as follows: HTS Assay for Allosteric Agonists of the Human D1 Dopamine Receptor: Primary Screen for Agonists (AID 488981). The method, boiled down: (§1)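 Tetracycline-induced HEK293 T-REx cells force-coupled to calcium signalling were incubated overnight at 30 C and dye-loaded at room temperature. Calcium flux over 180 s after compound addition flagged agonists; a further 180 s read after EC20 dopamine flagged potentiators.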

The target is the same in test [6]. The test can be described thus: HTS Assay for Allosteric Agonists of the Human D1 Dopamine Receptor: Primary Screen for Potentiators (AID 488982). The method in brief: as §1
Test [7] concerns the target ATP-dependent 6-phosphofructokinase (Trypanosoma brucei brucei) (UniProt O15648). The test is described as follows: qHTS Assay to Find Inhibitors of T. brucei phosphofructokinase: hit validation (AID 492961).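 Note: luminescence reports ADP formed as PFK phosphorylates fructose-6-phosphate with ATP; series mostly up to about 51 µM.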 The method, boiled down:
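Percent activity derived from corrected luminescence, normalized between 0x and 1x enzyme controls, then fitted to concentration-response curves. Conditions: 1.25 nM PFK, 0.1 mM ATP, 0.5 mM F6P, 45 min RT.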

Test [8] can be described thus: Validation screen for small molecules that induce genotoxicity in human embryonic kidney (HEK293T) cells expressing luciferase-tagged ELG1 (AID 493106). The method in brief:
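ELG1-luciferase reporter readout (ONE-Glo, 30 min, room temperature) after 16 hr compound treatment at 37 °C of HEK293T cells at 2,000 per well. Rising luminescence flags genotoxic stress.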

Test [9] deals with ATPase family AAA domain-containing protein 5 (Homo sapiens) (UniProt Q96QE3). The test is described as follows: Validation screen for small molecules that inhibit ELG1-dependent DNA repair in human embryonic kidney (HEK293T) cells expressing luciferase-tagged ELG1 (AID 493107). Note: nearly all actives have a fitted effect of over 70% in size. Note: potency is the fitted concentration of half-maximal effect. The method in brief:
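Luciferase read-out, ONE-Glo, 30 min at room temperature, follows 16 h co-exposure at 37 C of compound and the DNA-damaging agent 5-fluorouridine. Cells: HEK293T with ELG1-luciferase fusion, 2,000 per well, DMSO as vehicle.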

Test [10] deals with D(1A) dopamine receptor (Homo sapiens) (UniProt P21728). The test can be described thus: HTS Assay for Allosteric Agonists of the Human D1 Dopamine Receptor: Primary Screen for Antagonists (AID 488983).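 Note: calcium flux response to an EC80 dopamine challenge measured with no-wash dye; nearly all actives have a fitted effect of over 65% in size.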 The method, boiled down: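 Calcium-flux read-out in inducible HEK293 T-REx cells expressing D1, dye-loaded 30–90 min at room temperature. Kinetic reads: 180 s after compound (agonist phase), then 180 s after an EC80 dopamine challenge.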
D(1A) dopamine receptor (Homo sapiens), sequence (P21728 whole entry, looked up): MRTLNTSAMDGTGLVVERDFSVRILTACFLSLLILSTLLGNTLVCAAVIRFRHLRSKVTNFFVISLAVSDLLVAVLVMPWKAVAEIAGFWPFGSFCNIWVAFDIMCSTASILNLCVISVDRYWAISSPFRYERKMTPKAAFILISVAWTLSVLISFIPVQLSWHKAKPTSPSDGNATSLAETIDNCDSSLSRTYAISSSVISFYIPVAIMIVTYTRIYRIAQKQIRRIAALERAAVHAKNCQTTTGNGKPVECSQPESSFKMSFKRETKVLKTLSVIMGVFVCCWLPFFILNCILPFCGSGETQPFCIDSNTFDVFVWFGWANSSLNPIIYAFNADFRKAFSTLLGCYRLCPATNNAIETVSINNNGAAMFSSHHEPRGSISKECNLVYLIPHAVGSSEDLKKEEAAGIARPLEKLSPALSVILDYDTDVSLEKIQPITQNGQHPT

Thyrotropin receptor (Homo sapiens), sequence (P16473 whole entry, looked up): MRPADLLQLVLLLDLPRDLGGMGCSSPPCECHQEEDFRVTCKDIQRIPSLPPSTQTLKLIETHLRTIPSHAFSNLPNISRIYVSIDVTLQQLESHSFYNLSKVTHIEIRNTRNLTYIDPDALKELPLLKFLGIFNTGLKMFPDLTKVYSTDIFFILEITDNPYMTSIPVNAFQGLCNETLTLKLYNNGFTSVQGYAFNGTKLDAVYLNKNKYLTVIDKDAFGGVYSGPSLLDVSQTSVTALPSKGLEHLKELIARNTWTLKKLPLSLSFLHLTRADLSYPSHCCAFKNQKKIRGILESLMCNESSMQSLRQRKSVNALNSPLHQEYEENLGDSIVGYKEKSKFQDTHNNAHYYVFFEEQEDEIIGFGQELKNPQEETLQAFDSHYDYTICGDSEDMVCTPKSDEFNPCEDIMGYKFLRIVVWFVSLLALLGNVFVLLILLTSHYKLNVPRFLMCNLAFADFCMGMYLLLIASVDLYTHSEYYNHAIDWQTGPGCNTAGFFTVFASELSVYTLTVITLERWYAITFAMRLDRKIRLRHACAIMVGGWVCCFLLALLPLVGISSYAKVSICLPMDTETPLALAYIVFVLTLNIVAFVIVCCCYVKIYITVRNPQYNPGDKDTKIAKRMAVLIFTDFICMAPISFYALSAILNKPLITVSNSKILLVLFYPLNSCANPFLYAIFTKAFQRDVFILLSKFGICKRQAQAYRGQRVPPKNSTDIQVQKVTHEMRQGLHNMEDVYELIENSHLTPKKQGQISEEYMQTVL
ATP-dependent 6-phosphofructokinase (Trypanosoma brucei brucei), sequence (O15648 whole entry, looked up): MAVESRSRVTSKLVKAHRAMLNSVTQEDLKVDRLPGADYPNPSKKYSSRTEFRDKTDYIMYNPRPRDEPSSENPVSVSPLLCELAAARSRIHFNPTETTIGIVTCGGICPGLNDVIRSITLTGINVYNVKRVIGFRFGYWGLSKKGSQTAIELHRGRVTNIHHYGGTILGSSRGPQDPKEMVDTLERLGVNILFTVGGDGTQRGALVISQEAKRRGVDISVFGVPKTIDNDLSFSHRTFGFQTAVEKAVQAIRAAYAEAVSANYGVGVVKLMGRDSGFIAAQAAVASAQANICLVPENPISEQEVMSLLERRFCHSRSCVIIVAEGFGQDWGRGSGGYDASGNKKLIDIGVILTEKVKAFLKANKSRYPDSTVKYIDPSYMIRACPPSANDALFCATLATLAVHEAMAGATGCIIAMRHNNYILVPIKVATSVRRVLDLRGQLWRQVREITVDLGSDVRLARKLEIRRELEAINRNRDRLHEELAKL
Chromobox protein homolog 1 (Homo sapiens), sequence (P83916 whole entry, looked up): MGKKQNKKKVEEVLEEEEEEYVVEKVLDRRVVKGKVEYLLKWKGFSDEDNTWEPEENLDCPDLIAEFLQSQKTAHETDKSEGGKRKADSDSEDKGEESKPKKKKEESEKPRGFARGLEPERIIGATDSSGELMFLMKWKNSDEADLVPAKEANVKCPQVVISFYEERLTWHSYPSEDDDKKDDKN
Methanococcus maripaludis chaperonin (MmCpn), sequence (Q6LX38 1-543): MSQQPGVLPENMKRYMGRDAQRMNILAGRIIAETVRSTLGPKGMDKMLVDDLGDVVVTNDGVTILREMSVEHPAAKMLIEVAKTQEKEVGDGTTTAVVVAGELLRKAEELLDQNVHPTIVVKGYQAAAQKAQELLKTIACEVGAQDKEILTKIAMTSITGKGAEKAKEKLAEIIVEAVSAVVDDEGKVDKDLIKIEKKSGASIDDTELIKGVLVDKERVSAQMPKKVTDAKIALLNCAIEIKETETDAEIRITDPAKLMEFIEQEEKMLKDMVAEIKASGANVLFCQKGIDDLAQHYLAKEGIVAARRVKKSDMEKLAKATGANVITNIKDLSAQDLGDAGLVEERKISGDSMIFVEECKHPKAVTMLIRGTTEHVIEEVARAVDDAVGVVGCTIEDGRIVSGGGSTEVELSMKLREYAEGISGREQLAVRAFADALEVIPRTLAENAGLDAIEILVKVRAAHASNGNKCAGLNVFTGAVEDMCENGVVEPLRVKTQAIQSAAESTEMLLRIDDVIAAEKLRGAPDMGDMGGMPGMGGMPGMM

In the case of `CN(C)C(=O)Oc1cccc([N+](C)(C)C)c1`, the Potency entry in test [1], in test [5], in test [6], in test [8] and in test [9] was “inactive” in each case. The result in [2], in test [3], in [4] and in test [7] was inactive.
With `CCO/C([O-])=N/c1c[n+](N2CCOCC2)no1`, the Potency result in [1], in [5], in test [6], in [8] and in [9] was “inactive” in each case. In addition, the outcome in test [2], in test [3], in test [4] and in test [7] was inactive.
As for `CC(N=C(NC#N)Nc1ccncc1)C(C)(C)C` (centres undefined), the Potency result in [1], in test [5], in [6], in [10], in test [8] and in [9] was “inactive” throughout. Moreover, the call in [2], in test [3] and in test [7] was inactive.
Turning to `O=c1[nH]c(=O)n([C@H]2C[C@H](O)[C@@H](CO)O2)cc1Br`, the Potency entry in test [1], in test [5], in test [6] and in test [9] was “inactive” each time. Also, the compound was classed as inactive in test [2], in test [3], in test [4] and in [7].
In the case of `OC(CCN1CCCCC1)(c1ccccc1)C1CCCCC1` (centres undefined), the Potency result in test [1], in [5], in [6], in test [8] and in [9] was “inactive” throughout. In addition, the compound was classed as inactive in test [2], in test [3], in [4] and in [7].
Take `C[N+](C)(C)CCOC(N)=O`: the Potency entry in test [1], in test [5], in [6], in [10], in test [8] and in test [9] was “inactive” throughout. The outcome in test [2], in test [3], in [4] and in test [7] was inactive.
`COC(=O)[C@H]1[C@H]2C[C@@H]3c4[nH]c5cc(OC)ccc5c4CCN3C[C@H]2C[C@@H](OC(=O)c2cc(OC)c(OC)c(OC)c2)[C@@H]1OC`: the Potency in [1] was 39.8 µM (active); in [9], 11.6 µM (active). Further, the result in test [2], in test [3] and in test [7] was inactive. In addition, the Potency result in test [5], in test [6], in test [10] and in test [8] was “inactive” in each case.
`O=C(O)CN(CCOCCOCCN(CC(=O)O)CC(=O)O)CC(=O)O`: the Potency result in test [1], in test [5], in [6], in [8] and in test [9] was “inactive” each time. Also, the outcome in [2], in test [3], in test [4] and in test [7] was inactive.
Regarding `CC(=O)Oc1cc(C(C)C)c(OCCN(C)C)cc1C`, the Potency result in test [1], in [5], in test [6], in test [10], in [8] and in [9] was “inactive” in each case. Further, the outcome in test [2], in test [3], in test [4] and in test [7] was inactive.
Consider `CC[N+](C)(C)c1cccc(O)c1`, for which the Potency result in [1], in [5], in [6], in test [10], in test [8] and in test [9] was “inactive” each time. The compound was called inactive in test [2], in test [3] and in test [7].
With `C[C@]12CCC(=O)C=C1CC[C@@H]1[C@@H]2CC[C@@]2(C)[C@H]1CC[C@]2(O)C(=O)CO`, the Potency entry in test [1], in test [5], in test [6] and in test [8] was “inactive” each time. Further, the result in test [2], in test [3], in test [4] and in test [7] was inactive.
As to `O=C(O)CP(=O)(O)O`, the Potency result in test [1], in test [5], in test [6], in test [10], in test [8] and in test [9] was “inactive” each time. Moreover, the result in test [2], in [3], in test [4] and in [7] was inactive.
Consider `C[C@]12C=CC(=O)C=C1CC[C@H]1[C@@H]3C[C@@H](O)[C@](O)(C(=O)CO)[C@@]3(C)C[C@H](O)[C@@]12F`, for which the Potency result in test [1], in [5], in [6], in test [10], in [8] and in [9] was “inactive” throughout. Further, the compound was classed as inactive in test [2], in [3] and in test [4].
In the case of `c1cnc(N2CCN(Cc3ccc4c(c3)OCO4)CC2)nc1`, the Potency entry in [1], in test [5], in test [6], in [10], in test [8] and in test [9] was “inactive” in each case. In addition, the call in test [2], in [3] and in test [4] was inactive.
In the case of `Cc1ccc(=O)n(-c2ccccc2)c1`, the Potency result in test [1], in test [5], in test [6], in test [10], in [8] and in test [9] was “inactive” throughout. Moreover, the call in [2], in test [3], in test [4] and in test [7] was inactive.
For `CCn1nc(C(=O)O)c(=O)c2cc3c(cc21)OCO3`, the Potency result in [1], in [5], in [6], in [10], in test [8] and in test [9] was “inactive” in each case. For the same compound, the compound was classed as inactive in [2], in test [3], in test [4] and in test [7].
With `Nc1ncn([C@@H]2O[C@H](CO)[C@@H](O)[C@H]2O)c(=O)n1`, the Potency result in test [1], in test [5], in test [6] and in test [10] was “inactive” each time. Besides, the call in [2], in test [3], in test [4] and in test [7] was inactive.
Turning to `CCCOc1ccccc1-c1nc2n[nH]nc2c(=O)[nH]1`, the Potency entry in [1], in [5], in [6], in test [8] and in [9] was “inactive” in each case. For the same compound, the call in test [2], in test [3], in [4] and in test [7] was inactive.
In the case of `CC1=NS(=O)(=O)c2cc(Cl)ccc2N1`, the Potency result in [1], in [5], in test [10], in test [8] and in test [9] was “inactive” throughout. The call in [2], in test [3] and in [4] was inactive.
For the compound `CCN(CC)CCNC(=O)c1ccc(NC(C)=O)cc1`, the Potency result in [1], in [5], in [6], in [10], in test [8] and in test [9] was “inactive” each time. Also, the compound was classed as inactive in [2], in test [3] and in test [7].
As to `CCOC(=O)c1cnc2c(cnn2CC)c1NN=C(C)C`, the Potency result in [1], in test [5], in test [6], in [10], in test [8] and in [9] was “inactive” in each case. The compound was called inactive in [2], in [3] and in test [7].
On to `CC(=O)Nc1nnc(S(N)(=O)=O)s1`, for which the Potency result in test [1], in test [5], in test [6], in [8] and in [9] was “inactive” in each case. The call in test [2], in test [3] and in [4] was inactive.
Take `CN(C(=O)CCCOc1ccc2[nH]c(=O)ccc2c1)C1CCCCC1`: the Potency result in [1], in test [5], in test [6] and in test [10] was “inactive” each time. Also, the compound was classed as inactive in test [2], in test [3], in test [4] and in test [7].
In the case of `C#CCN(C)CCCOc1ccc(Cl)cc1Cl`, the Potency entry in [1], in test [5], in [6], in [10] and in [8] was “inactive” throughout. In addition, the compound was classed as inactive in test [2], in [3] and in [7].
